Laboratory results from the supplement of paper PMC10849652.
About 7,900 targets were measured; listed, in parts, are those with a hit and a random draw of the rest. About 0.6% of all pairs of compound and target were hits.

Key:
Assay in all cases: log2 fold change, soluble protein after heating vs DMSO (PISA); higher = thermal stabilisation; K562 cells, 10 uM, 30 min; active = over 0.2 and 3.5 SD of the protein, either way, in both replicates (recomputed)
[1] = compound: C1COCCN1CCN2C3=CC=CC=C3N=C2NC(=O)C4=CC(=CC=C4)[N+](=O)[O-] [IRAK-1-4 Inhibitor I]
Procedure, shortened: (§1)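 Values are thermal stability changes relative to control samples and are taken from duplicates. They are stated as log2 fold changes. Before quantification by TMTpro 16plex LC-MS/MS with equalised channel sums, K562 cells at 2×10^6 cells/mL were treated with 10 μM compound for 30 min, heated in aliquots for 3 min across 48°C-58°C, pooled, extracted in PBS with 0.5% NP-40 at 4°C, and centrifuged at 21,000xg for 90 min to give the soluble supernatant.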

[2] = compound: C=CC(=O)N1CCC[C@@H](n2nc(-c3ccc(Oc4ccccc4)cc3)c3c(N)ncnc32)C1 [ibrutinib]
Procedure, shortened: as §1

[3] = compound: CC(=O)c1cnc2ccc(-c3cc(Cl)c(O)c(Cl)c3)nc2c1N[C@H]1CC[C@H](CN(C)C)CC1
Procedure, shortened: as §1

[4] = compound: CC(C)(C)Cn1c(N)nc2ccc(-c3[nH]c(C(C)(C)C)nc3-c3ccc(F)cc3)nc21 [ralimetinib]
Procedure, shortened: as §1

[5] = compound: CC(C)(O)CC(=O)NCCn1ccc2ncnc(Nc3ccc(Oc4cccc(C(F)(F)F)c4)c(Cl)c3)c21
Procedure, shortened: as §1

[6] = compound: CC(C)C1=C2N=C(C=C(N2N=C1)NCC3=CC=CC=C3)NCCCCCCN
Procedure, shortened: as §1

[7] = compound: CC(C)C[C@@H](C=O)NC(=O)[C@H](CC(C)C)NC(=O)[C@H](CC(C)C)NC(=O)OCc1ccccc1
Procedure, shortened: as §1

[8] = compound: CC(C)N(C[C@H]1O[C@@H](n2cnc3c(N)ncnc32)[C@H](O)[C@@H]1O)[C@H]1C[C@@H](CCc2nc3cc(C(C)(C)C)ccc3[nH]2)C1 [pinometostat]
Procedure, shortened: as §1

[9] = compound: CC1=C(C(CC(=O)N1)C2=CC=C(C=C2)C(F)(F)F)C(=O)NC3=C(C=C4C(=C3)C=NN4)F
Procedure, shortened: as §1

[10] = compound: CC1=C(C2=C(C=C1)C(=O)C3=CC=CC=C3N2CCCN)C
Procedure, shortened: as §1

Measured: log2 fold change

PRKAR2B (UniProt P31323)
inactive: [1] -0.038 | [2] -0.011 | [4] -0.039 | [5] -0.007 | [6] -0.068 | [7] 0.044 | [8] 0.108 | [9] -0.075 | [10] 0.022
active: [3] -0.833

PRKCQ (UniProt Q04759)
inactive: [1] 0.004 | [2] -0.026 | [4] -0.02 | [5] -0.037 | [6] -0.103 | [7] -0.011 | [8] 0.028 | [9] 0.024 | [10] 0.018
active: [3] -2.02

PCGF2 (UniProt P35227)
inactive: [1] -0.077 | [2] -0.101 | [3] -0.164 | [4] -0.036 | [5] 0 | [6] -0.095 | [7] 0.065 | [8] -0.075 | [9] -0.119 | [10] 0.107

PDPK1 (UniProt O15530)
Sequence of UniProt O15530 (O15530 whole entry, looked up): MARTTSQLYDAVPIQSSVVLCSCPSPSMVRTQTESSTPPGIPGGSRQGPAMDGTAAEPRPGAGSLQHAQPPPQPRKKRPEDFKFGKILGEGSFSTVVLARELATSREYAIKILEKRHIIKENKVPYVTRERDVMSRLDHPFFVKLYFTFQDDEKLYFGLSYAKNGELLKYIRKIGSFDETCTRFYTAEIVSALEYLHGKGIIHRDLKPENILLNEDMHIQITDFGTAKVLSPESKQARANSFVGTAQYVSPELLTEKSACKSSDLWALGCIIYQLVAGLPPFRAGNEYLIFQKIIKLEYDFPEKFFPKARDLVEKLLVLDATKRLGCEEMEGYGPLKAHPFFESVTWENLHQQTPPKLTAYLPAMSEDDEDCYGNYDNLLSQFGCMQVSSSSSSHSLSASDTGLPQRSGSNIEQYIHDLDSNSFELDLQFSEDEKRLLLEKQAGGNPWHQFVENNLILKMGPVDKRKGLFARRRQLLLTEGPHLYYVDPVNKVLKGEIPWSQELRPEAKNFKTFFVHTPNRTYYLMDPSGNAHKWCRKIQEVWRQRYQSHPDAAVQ
active: [3] -0.346
inactive: [1] 0.019 | [2] -0.043 | [4] -0.067 | [5] -0.087 | [6] -0.134 | [7] 0.015 | [8] 0.001 | [9] 0.035 | [10] 0.027

PLCL1 (UniProt Q15111)
Sequence of UniProt Q15111 (Q15111 whole entry, looked up): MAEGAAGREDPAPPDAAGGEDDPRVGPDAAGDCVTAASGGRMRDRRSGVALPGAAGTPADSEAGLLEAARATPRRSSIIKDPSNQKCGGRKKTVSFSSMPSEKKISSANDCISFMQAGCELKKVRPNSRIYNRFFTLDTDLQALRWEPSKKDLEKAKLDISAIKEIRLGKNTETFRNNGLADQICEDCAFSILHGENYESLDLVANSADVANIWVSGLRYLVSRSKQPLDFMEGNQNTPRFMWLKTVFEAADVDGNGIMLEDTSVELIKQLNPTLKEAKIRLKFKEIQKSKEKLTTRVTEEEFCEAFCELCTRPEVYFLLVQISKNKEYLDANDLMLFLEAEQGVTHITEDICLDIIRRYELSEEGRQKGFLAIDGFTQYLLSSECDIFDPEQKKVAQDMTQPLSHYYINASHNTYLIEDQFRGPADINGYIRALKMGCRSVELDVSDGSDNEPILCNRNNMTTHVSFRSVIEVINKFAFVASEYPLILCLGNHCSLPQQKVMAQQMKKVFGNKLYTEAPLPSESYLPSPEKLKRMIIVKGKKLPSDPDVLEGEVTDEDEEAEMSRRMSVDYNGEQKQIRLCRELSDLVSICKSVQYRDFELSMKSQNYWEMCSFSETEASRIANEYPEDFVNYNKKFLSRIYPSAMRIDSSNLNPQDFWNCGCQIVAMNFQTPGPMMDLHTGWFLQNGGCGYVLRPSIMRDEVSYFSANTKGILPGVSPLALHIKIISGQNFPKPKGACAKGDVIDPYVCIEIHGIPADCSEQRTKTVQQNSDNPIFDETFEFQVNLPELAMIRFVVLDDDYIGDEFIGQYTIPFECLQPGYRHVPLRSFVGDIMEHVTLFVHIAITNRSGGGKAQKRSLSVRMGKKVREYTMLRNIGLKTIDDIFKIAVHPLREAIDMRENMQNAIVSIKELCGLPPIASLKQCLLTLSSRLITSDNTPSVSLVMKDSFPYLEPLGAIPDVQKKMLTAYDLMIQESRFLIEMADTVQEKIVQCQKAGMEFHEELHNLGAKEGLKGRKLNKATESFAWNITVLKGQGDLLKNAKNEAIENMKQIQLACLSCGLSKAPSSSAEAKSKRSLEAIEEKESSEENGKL
inactive: [1] -0.007 | [2] 0.31 | [3] 0.08 | [4] 0.125 | [5] -0.329 | [6] -0.102 | [7] 0.089 | [8] 0.365 | [9] -0.086 | [10] -0.193

PECAM1 (UniProt P16284)
active: [10] 0.261
inactive: [1] 0.021 | [2] 0.004 | [3] -0.031 | [4] -0.002 | [5] -0.082 | [6] 0.141 | [7] -0.057 | [8] 0.012 | [9] 0.039

PIGT (UniProt Q969N2)
Sequence of UniProt Q969N2 (Q969N2 whole entry, looked up): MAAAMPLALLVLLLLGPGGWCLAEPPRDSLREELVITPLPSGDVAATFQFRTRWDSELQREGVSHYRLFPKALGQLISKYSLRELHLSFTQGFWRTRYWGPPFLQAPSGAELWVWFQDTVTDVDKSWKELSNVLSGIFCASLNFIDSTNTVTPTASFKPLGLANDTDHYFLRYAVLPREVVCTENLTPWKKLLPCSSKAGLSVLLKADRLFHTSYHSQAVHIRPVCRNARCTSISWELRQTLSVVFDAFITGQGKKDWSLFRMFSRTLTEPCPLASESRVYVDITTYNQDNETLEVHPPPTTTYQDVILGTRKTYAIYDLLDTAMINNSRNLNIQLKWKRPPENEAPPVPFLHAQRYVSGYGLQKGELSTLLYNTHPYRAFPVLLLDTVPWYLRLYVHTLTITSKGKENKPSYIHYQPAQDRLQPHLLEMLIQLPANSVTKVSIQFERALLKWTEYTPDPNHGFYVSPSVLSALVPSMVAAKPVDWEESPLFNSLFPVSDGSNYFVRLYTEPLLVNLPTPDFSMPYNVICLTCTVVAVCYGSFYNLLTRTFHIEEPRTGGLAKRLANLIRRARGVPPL
inactive: [1] -0.016 | [2] 0.01 | [3] -0.009 | [4] 0.022 | [5] -0.067 | [6] -0.089 | [7] 0.002 | [8] 0.045 | [9] 0.018 | [10] 0.01

PRIM2 (UniProt P49643)
inactive: [1] -0.043 | [2] -0.04 | [3] -0.065 | [4] -0.058 | [5] -0.265 | [6] -0.213 | [7] 0.074 | [8] 0.005 | [9] 0 | [10] 0.059

PPP1CA (UniProt P62136)
inactive: [1] 0.041 | [2] -0.02 | [3] -0.018 | [4] -0.012 | [5] 0.007 | [6] 0.015 | [7] 0.009 | [8] -0.071 | [9] -0.013 | [10] -0.007

PPP2R5A (UniProt Q15172)
inactive: [1] 0.005 | [2] -0.024 | [3] 0.004 | [4] 0.066 | [5] -0.16 | [6] -0.193 | [7] 0.023 | [8] 0.025 | [9] 0.02 | [10] 0.071

PFDN1 (UniProt O60925)
Sequence of UniProt O60925 (O60925 whole entry, looked up): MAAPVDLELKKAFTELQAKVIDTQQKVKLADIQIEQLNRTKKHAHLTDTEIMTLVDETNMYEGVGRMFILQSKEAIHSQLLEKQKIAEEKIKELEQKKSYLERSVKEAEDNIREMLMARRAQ
inactive: [1] -0.187 | [2] -0.119 | [3] -0.002 | [4] -0.141 | [5] -0.031 | [6] 0.062 | [7] -0.13 | [8] -0.175 | [9] -0.021 | [10] 0.254

PELP1 (UniProt Q8IZL8)
inactive: [1] 0.017 | [2] -0.017 | [3] -0.106 | [4] 0.04 | [5] -0.031 | [6] 0.017 | [7] -0.019 | [8] 0.008 | [9] 0.029
active: [10] -2.07

PSMD2 (UniProt Q13200)
Sequence of UniProt Q13200 (Q13200 whole entry, looked up): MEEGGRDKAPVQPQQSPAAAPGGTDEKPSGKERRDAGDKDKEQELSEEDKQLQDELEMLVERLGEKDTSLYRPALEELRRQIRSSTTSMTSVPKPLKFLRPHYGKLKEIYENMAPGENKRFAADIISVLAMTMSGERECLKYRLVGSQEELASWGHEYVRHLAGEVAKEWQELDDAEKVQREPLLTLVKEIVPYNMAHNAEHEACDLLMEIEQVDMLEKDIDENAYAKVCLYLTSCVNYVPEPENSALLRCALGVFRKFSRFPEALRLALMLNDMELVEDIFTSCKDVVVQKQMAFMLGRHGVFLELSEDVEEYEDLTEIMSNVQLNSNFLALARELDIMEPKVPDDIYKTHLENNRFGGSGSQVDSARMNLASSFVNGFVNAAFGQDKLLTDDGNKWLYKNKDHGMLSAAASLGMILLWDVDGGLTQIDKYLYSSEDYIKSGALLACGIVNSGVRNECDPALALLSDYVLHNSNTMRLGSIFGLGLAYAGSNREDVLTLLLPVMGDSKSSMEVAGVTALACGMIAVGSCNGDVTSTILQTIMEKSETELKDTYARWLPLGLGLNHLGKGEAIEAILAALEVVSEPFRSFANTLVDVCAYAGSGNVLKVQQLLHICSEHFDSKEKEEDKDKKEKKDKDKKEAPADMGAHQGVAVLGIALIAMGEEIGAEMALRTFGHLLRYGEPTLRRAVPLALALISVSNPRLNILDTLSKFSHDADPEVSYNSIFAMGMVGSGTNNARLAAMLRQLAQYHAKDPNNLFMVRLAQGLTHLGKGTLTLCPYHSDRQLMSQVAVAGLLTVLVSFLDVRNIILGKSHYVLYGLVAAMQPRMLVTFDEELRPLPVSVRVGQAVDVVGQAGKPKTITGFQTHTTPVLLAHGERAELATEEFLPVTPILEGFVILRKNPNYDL
inactive: [1] -0.08 | [2] -0.035 | [3] 0.039 | [4] 0.018 | [5] 0.021 | [6] 0.039 | [8] 0.019 | [9] 0.04 | [10] -0.036
active: [7] -0.296

PGGT1B (UniProt P53609)
inactive: [1] 0.003 | [2] -0.004 | [3] -0.062 | [4] -0.055 | [5] 0.026 | [6] -0.019 | [7] 0.026 | [8] -0.03 | [9] 0.027 | [10] -0.028

PBX2 (UniProt P40425)
inactive: [1] -0.078 | [2] 0.023 | [3] -0.122 | [4] 0.04 | [5] -0.145 | [6] -0.184 | [7] 0.078 | [8] -0.058 | [9] 0.131 | [10] -0.005

PRKAR1A (UniProt P10644)
inactive: [1] -0.068 | [2] 0.035 | [3] -0.049 | [4] 0.268 | [5] 0.041 | [6] -0.149 | [7] 0.041 | [8] 0.131 | [9] -0.084 | [10] -0.127

PDIK1L (UniProt Q8N165)
active: [3] -0.693
inactive: [1] -0.006 | [2] -0.205 | [4] -0.173 | [5] 0.032 | [6] -0.139 | [7] 0.091 | [8] -0.012 | [9] 0.052 | [10] -0.197

PLA2G15 (UniProt Q8NCC3)
Sequence of UniProt Q8NCC3 (Q8NCC3 whole entry, looked up): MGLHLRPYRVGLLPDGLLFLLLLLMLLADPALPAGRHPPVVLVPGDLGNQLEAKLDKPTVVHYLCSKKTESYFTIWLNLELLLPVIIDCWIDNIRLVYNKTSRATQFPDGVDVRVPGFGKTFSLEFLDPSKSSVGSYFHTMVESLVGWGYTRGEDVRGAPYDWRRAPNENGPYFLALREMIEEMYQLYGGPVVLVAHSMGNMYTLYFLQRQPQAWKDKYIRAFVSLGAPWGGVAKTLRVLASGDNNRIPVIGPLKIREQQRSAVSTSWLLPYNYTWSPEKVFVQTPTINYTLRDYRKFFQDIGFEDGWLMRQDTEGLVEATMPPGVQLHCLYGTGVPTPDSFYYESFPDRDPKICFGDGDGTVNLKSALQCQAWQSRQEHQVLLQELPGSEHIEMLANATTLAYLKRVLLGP
inactive: [1] 0.071 | [2] -0.012 | [3] -0.018 | [4] -0.057 | [5] -0.004 | [6] -0.024 | [7] 0.113 | [8] 0.006 | [9] -0.031 | [10] -0.141

PPIL2 (UniProt Q13356)
Sequence of UniProt Q13356 (Q13356 whole entry, looked up): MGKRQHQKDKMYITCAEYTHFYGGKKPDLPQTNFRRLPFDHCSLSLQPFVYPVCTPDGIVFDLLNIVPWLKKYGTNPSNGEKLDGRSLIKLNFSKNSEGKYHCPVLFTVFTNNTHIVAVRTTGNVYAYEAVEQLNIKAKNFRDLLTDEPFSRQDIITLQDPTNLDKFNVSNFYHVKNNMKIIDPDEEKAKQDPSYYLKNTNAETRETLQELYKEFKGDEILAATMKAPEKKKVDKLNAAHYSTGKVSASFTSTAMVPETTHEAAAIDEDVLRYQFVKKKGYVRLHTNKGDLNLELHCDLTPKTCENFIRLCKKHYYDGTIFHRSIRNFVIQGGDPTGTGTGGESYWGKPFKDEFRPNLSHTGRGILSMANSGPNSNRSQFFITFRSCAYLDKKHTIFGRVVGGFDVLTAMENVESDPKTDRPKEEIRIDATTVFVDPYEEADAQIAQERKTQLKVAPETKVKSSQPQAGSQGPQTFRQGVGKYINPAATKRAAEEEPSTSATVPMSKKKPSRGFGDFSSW
inactive: [1] -0.097 | [2] -0.048 | [3] -0.077 | [4] 0 | [5] -0.081 | [6] -0.044 | [7] 0.096 | [8] -0.063 | [9] -0.043 | [10] 0.062

PRPF4B (UniProt Q13523)
inactive: [1] -0.126 | [2] -0.015 | [3] -0.263 | [4] -0.001 | [5] 0.138 | [6] -0.029 | [7] 0.077 | [8] 0.099 | [9] -0.006 | [10] -0.209

PLIN2 (UniProt Q99541)
active: [6] -1.11
inactive: [1] 0.058 | [2] 0.055 | [3] 0.005 | [4] -0.065 | [5] -0.083 | [7] -0.014 | [8] 0.007 | [9] -0.031 | [10] -0.022

PRPF3 (UniProt O43395)
inactive: [1] -0.018 | [2] -0.038 | [3] -0.179 | [4] -0.008 | [5] -0.055 | [6] -0.205 | [7] -0.001 | [8] 0 | [9] 0 | [10] -0.2

PSMC5 (UniProt P62195)
active: [7] -0.273
inactive: [1] -0.038 | [2] -0.031 | [3] 0.008 | [4] -0.014 | [5] 0.024 | [6] 0.009 | [8] 0.021 | [9] 0.037 | [10] 0.002

PPM1G (UniProt O15355)
inactive: [1] -0.095 | [2] -0.102 | [3] -0.098 | [4] -0.044 | [5] -0.17 | [6] -0.223 | [7] 0.088 | [8] -0.067 | [9] -0.121 | [10] -0.002

PRKACB isoform 2 (UniProt P22694)
inactive: [1] -0.007 | [2] -0.032 | [3] -0.067 | [4] -0.035 | [5] -0.011 | [6] -0.012 | [7] 0.054 | [8] -0.008 | [9] -0.034 | [10] 0.044

QKI (UniProt Q96PU8)
inactive: [1] -0.034 | [2] -0.004 | [3] -0.113 | [4] 0.007 | [5] 0.019 | [6] -0.221 | [7] -0.005 | [8] -0.026 | [9] 0.046 | [10] -0.043

PSME4 (UniProt Q14997)
inactive: [1] 0.003 | [2] -0.022 | [3] -0.023 | [4] -0.024 | [5] -0.097 | [6] -0.043 | [8] 0.068 | [9] 0.023 | [10] 0.105
active: [7] 0.271

PAK4 (UniProt O96013)
Sequence of UniProt O96013 (O96013 whole entry, looked up): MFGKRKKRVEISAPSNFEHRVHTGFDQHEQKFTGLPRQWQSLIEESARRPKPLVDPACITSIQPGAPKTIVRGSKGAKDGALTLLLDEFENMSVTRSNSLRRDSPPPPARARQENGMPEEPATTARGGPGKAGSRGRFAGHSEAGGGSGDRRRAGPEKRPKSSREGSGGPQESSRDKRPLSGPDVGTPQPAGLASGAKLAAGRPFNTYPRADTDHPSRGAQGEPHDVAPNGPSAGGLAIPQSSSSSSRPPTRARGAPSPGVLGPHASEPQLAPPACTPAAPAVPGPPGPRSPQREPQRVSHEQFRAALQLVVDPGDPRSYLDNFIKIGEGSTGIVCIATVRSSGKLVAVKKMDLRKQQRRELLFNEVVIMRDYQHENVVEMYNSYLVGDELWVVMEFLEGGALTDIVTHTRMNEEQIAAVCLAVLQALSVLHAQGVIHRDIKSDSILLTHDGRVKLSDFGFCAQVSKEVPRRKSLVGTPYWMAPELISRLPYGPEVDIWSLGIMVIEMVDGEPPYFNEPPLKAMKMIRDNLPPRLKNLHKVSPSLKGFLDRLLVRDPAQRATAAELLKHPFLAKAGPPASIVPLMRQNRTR
inactive: [1] 0.038 | [2] -0.032 | [3] 0.173 | [4] -0.084 | [5] 0 | [6] 0.015 | [7] 0.07 | [8] 0.016 | [9] -0.052 | [10] 0.049

PHAX (UniProt Q9H814)
active: [10] -0.253
inactive: [1] 0.015 | [2] 0.027 | [3] -0.041 | [4] 0.002 | [5] 0.024 | [6] -0.16 | [7] 0.019 | [8] 0.016 | [9] 0.071

PRPF31 (UniProt Q8WWY3)
inactive: [1] -0.066 | [2] -0.028 | [3] -0.3 | [4] 0.069 | [5] -0.144 | [6] -0.387 | [7] 0.004 | [8] 0 | [9] -0.016 | [10] -0.271
